Measured values from PubChem BioAssay.
The source made the active and inactive calls. Unless noted, how the calls were made is not given here.

What was measured:
[1] = compounds binding Alexa647 anti-His antibody – biochemical, small-molecule microarray, 635 nm fluorescence, artefact control for SMM control protein annotation, primary screen (AID 1128); conditions: higher = more signal;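 further: score merges feature fluorescence with signal-to-noise for each printed compound spot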
[2] = tested on: Human papillomavirus type 1a E7 protein (residues 1-88); experiment: HPV1a E7 small-molecule binders, primary screen, biochemical, small-molecule microarray, residues 1-88, 635 nm (AID 1129); conditions: small-molecule microarray binding, fluorescence 635 nm; higher = more signal
[3] = target: Focal adhesion kinase 1 (Homo sapiens) (UniProt Q05397); experiment: PTK2 protein binding on printed compound slides – biochemical, small-molecule microarray, 635/667 nm fluorescence, BSA, DTT, primary screen (AID 1130); conditions: 635 nm fluorescence, higher = more signal;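 further: composite of spot emission at 667 nm and signal to noise over triplicate slides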
Chain of Focal adhesion kinase 1 (Homo sapiens) (Q05397 whole entry, looked up): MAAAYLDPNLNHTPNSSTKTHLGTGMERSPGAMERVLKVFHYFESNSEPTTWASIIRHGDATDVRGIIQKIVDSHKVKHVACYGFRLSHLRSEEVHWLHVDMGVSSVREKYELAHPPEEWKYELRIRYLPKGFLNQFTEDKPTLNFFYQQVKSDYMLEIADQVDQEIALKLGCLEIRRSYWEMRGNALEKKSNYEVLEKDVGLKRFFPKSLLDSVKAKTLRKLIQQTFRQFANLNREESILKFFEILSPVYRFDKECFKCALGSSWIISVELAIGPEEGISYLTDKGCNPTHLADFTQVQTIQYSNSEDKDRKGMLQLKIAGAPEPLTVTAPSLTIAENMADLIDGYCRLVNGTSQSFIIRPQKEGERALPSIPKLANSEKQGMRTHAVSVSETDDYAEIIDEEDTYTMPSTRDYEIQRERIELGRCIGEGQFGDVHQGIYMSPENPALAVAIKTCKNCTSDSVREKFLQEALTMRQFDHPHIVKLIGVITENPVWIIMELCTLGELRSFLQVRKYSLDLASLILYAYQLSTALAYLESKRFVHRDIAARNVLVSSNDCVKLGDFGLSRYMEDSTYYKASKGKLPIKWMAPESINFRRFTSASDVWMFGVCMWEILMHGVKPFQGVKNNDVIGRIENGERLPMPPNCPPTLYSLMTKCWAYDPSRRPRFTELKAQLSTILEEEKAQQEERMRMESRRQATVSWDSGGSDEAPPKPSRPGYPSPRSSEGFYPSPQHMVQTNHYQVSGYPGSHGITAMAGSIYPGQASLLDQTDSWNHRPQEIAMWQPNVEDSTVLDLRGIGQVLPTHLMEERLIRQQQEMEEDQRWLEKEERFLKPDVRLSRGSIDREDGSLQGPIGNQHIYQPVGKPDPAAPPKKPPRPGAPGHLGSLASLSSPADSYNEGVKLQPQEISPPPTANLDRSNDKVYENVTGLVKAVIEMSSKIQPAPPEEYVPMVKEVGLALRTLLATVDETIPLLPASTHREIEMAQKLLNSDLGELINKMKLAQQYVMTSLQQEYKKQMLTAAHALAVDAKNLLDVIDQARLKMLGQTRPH

[4] = tested on: Fibrinogen (Alexa647-labelled); experiment: Alexa647-fibrinogen binding to printed small molecules – biochemical, small-molecule microarray, 635/667 nm fluorescence, artefact control for SMM control-protein annotation, profiling panel (AID 1131); conditions: fibrinogen-A647 binding fluorescence, higher = more signal;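 further: z-score merges 667 nm fluorescence with per-spot signal-to-noise over triplicate slides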
[5] = target: Follistatin (Homo sapiens) (UniProt P19883); experiment: FST protein binding to printed compounds – biochemical, small-molecule microarray, 635/667 nm fluorescence, primary screen (AID 1132); conditions: 635 nm fluorescence, higher = more signal
Chain of Follistatin (Homo sapiens) (P19883 whole entry, looked up): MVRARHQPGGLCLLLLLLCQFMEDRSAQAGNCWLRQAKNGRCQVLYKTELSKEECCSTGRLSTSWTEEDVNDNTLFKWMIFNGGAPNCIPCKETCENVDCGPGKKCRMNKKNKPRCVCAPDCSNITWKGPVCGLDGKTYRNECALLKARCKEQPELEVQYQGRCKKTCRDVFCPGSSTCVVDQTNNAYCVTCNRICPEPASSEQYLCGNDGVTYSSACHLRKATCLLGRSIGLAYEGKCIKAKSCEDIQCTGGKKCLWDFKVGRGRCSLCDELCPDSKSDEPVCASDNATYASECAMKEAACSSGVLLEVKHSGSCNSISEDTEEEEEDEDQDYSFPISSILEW

[6] = target: Fibroblast growth factor 2 (Homo sapiens) (UniProt P09038); experiment: basic fibroblast growth factor binding to printed compounds – biochemical, small-molecule microarray, 635/667 nm fluorescence, primary screen (AID 1133); conditions: FGF2, fluorescence 635/667, higher = more signal
Chain of Fibroblast growth factor 2 (Homo sapiens) (P09038 whole entry, looked up): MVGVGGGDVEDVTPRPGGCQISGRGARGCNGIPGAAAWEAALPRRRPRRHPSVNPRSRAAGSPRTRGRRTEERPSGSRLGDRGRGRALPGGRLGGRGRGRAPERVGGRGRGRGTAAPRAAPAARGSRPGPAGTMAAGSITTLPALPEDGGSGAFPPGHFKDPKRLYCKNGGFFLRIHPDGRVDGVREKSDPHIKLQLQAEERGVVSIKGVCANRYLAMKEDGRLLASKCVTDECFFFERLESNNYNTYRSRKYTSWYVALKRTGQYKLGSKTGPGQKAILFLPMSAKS

[7] = JC-1 mitochondrial potential readout, lung cancer cells – cell-based, A549, JC-1 fluorescence, basal, 24 h, 100 nL, profiling panel (AID 1138); conditions: higher = more signal;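 further: A549 lung adenocarcinoma cells under basal conditions with no added stimulus; test concentration not given here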
Lefty1 = Lefty1 protein binding to printed compounds – biochemical, small-molecule microarray, 635/667 nm fluorescence, primary screen (AID 1139); conditions: fluorescence 635/667, higher = more signal
[8] = tested on: wheat germ agglutinin (Triticum aestivum), Alexa647-labelled; experiment: Alexa647-WGA lectin binding to printed small molecules – biochemical, small-molecule microarray, 635/667 nm fluorescence, artefact control for SMM control-protein annotation, profiling panel (AID 1140); conditions: WGA-A647 binding, 635 nm fluorescence, higher = more signal;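 further: score merges 667 nm feature emission with signal to noise over triplicate slides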
[9] = target: Luciferin 4-monooxygenase (Photinus pyralis) (UniProt P08659); experiment: inhibition of purified Photinus pyralis luciferase – biochemical, luminescence, purified enzyme, 2006 set, primary screen (AID 1141); conditions: purified firefly luciferase, SteadyGlo luminescence, 30 min; higher = more signal, called active from +8 up or from −8 down;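 further: cell-free assay with purified firefly luciferase at 100 ng per well in PBS; test concentration not given here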
Chain of Luciferin 4-monooxygenase (Photinus pyralis) (P08659 whole entry, looked up): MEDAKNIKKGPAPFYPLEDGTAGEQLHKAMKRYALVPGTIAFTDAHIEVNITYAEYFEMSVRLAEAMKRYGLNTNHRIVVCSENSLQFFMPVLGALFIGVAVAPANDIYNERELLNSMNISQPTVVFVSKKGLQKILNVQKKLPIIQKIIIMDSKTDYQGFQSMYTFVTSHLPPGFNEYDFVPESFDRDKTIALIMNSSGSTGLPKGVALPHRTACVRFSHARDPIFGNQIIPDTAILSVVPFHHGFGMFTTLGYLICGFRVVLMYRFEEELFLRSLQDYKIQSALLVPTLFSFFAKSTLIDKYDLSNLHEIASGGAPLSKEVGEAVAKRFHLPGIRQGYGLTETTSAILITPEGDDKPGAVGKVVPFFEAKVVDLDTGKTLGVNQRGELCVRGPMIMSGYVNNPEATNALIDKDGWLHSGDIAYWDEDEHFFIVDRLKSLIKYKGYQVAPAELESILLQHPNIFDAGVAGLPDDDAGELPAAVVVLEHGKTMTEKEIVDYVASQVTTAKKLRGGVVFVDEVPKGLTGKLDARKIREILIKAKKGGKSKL

[10] = tested on: Wnt5a (protein binding on small-molecule microarray); experiment: small molecules binding Wnt5a protein – biophysical, small-molecule microarray, 635/667 nm fluorescence, primary screen (AID 1142); conditions: 635 nm fluorescence, higher = more signal;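 further: fluorescence read at 667 nm with signal to noise per printed feature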
[11] = ATP-based viability of Huh7 replicon cells – cell-based, CellTiter-Glo luminescence, basal, 48 h, cytotoxicity control for HCV replication inhibitor project, primary screen (AID 1143); conditions: higher = more signal, called active from +8 up or from −8 down;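 further: Huh7 hepatoma cells carrying a hepatitis C replication reporter with no stimulus; test concentration not given here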
[12] = Pseudomonas biofilm growth suppression – PAO1 strain, BacTiter-Glo luminescence, LB-PBS, primary screen (AID 1144); conditions: P. aeruginosa PAO1 biofilm, 12 h, higher = more signal
[13] = basal CRE-LacZ reporter activity in PC12 – cell-based, unstimulated, primary screen (AID 1145); conditions: no forskolin, luminescence, 4.5 h, higher = more signal, called active from +8 up or from −8 down
[14] = forskolin-driven CRE-LacZ activity in PC12 – cell-based, CRE-LacZ reporter, forskolin-stimulated, primary screen (AID 1146); conditions: luminescence, 4.5 h, higher = more signal, called active from +8 up or from −8 down;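 further: PC12 cells with 6xCRE LacZ reporter stimulated by forskolin 10 µM; beta-galactosidase reporter signal reflecting CREB driven transcription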
[15] = target: Streptavidin (Streptomyces avidinii) (UniProt P22629); experiment: compounds binding control protein streptavidin – biophysical, small-molecule microarray, 635/667 nm fluorescence, artefact control for SMM compound annotation, primary screen (AID 1147); conditions: higher = more signal;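 further: signal reflects streptavidin binding to arrayed compounds as a control protein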
Chain of Streptavidin (Streptomyces avidinii) (P22629 whole entry, looked up): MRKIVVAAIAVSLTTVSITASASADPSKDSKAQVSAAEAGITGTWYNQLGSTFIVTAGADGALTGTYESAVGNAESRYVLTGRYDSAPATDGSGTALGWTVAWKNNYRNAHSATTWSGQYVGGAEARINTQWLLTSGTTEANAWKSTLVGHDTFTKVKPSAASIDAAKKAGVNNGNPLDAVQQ

[16] = probe aInhba binding on compound microarray – biochemical, small-molecule microarray, 635/667 nm fluorescence, primary screen (AID 1148); conditions: higher = more signal;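 further: score merges 667nm spot fluorescence with signal-to-noise for antibody binding to printed compounds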
Torsin-1A (Homo sapiens) [17] = target: Torsin-1A (Homo sapiens) (UniProt O14656); experiment: TOR1A wild-type binding on microarray – cell lysate, small-molecule microarray, lysate, 635/667 nm, primary screen (AID 1149); conditions: COS7 hTOR1A-WT lysate, 635 nm fluorescence, higher = more signal
Chain of Torsin-1A (Homo sapiens) (O14656 whole entry, looked up): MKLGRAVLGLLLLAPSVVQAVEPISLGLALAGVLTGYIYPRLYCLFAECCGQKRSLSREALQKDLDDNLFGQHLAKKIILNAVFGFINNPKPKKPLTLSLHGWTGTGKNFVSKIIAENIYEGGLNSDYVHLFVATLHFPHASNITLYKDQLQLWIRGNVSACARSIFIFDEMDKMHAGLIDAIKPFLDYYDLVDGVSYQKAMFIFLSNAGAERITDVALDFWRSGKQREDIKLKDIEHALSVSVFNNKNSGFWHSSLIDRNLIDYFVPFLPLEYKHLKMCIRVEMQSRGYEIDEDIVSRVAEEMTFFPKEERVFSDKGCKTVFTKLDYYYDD

Torsin-1A (Homo sapiens) [18] = target: Torsin-1A (Homo sapiens) (UniProt O14656); experiment: torsin A mutant lysate binding on microarrays – cell lysate, small-molecule microarray, COS7 lysate, 635/667 nm fluorescence, primary screen (AID 1150); conditions: COS7 hTOR1A mutant lysate, 635 nm fluorescence, higher = more signal;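 further: score pools 667 nm emission and signal to noise measuring lysate protein binding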
[19] = tested on: Sonic hedgehog protein (Shh); experiment: Sonic hedgehog microarray binding compounds – biochemical, small-molecule microarray, 635/667 nm fluorescence, primary screen (AID 1151); conditions: 635 nm fluorescence, higher = more signal;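 further: Shh protein binding to compounds spotted on small-molecule microarray slides; score combines spot fluorescence intensity with signal-to-noise across triplicate slides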

SMILES | composite z-score [1] | composite z-score [2] | composite z-score [3] | composite z-score [4] | composite z-score [5] | composite z-score [6] | z-score [7] | composite z-score (Lefty1) | composite z-score [8] | z-score [9] | composite z-score [10] | z-score [11] | z-score [12] | z-score [13] | z-score [14] | composite z-score [15] | composite z-score [16] | composite z-score (Torsin-1A (Homo sapiens) [17]) | composite z-score (Torsin-1A (Homo sapiens) [18]) | composite z-score [19]
COC(=O)[C@@]1(Cc2ccccc2)[C@H]2c3cc(C(=O)N(C)C)n(Cc4ccccn4)c3C[C@H]2CN1C(=O)c1ccccc1 | 1.54 | 0.827 | 1.56 | 1.04 | -0.226 | -0.389 | -0.128 | -0.225 | 0.88 | 1.56 (inactive) | 0.283 | -1.16 (inactive) | -0.0189 (inactive) | 1.73 (inactive) | 1.42 (inactive) | 2.27 | 0.38 | -0.208 | 0.239 | -0.709
COC(=O)c1ccc(OC)c(/C=C\CC(CCc2ccccc2)OC(=O)c2ccncc2)c1 (stereo not given) | 0.499 | -0.235 | -0.21 | -0.358 | 1.45 | 1.23 | 1.38 | 1.01 | 0.334 | -0.912 (inactive) | -0.272 | -1.66 (inactive) | 1.02 (inactive) | 1.75 (inactive) | 0.455 (inactive) | 0.925 | -0.404 | 0.175 | 0.092 | 1.25
CC1=C2[C@@H](CCc3ccccc3)OB(O)C[C@@H]2[C@@H]2C(=O)C=CC(=O)[C@@H]2C1 | 0.892 | 0.339 | -0.512 | 0.565 | 1.12 | 1 | -1.2 | 0.845 | 0.469 | -3.34 (inactive) | 0.135 | -0.894 (inactive) | 0.0958 (inactive) | 14.1 (active) | 28.4 (active) | 0.537 | -0.0873 | 0.355 | 0.474 | 1.44
CC(C)CN1C(=O)[C@@]2(Cc3ccccc31)c1ccccc1C(=O)N(Cc1ccccc1)[C@H]2c1ccc(CO)cc1 | -0.966 | -1.28 | -0.457 | -0.492 | -1.72 | -0.776 | -0.204 | -0.78 | 0.145 | -0.336 (inactive) | -0.631 | 0.174 (inactive) | -0.221 (inactive) | -0.295 (inactive) | 0.378 (inactive) | -0.64 | -0.102 | -0.971 | -0.359 | -1.05
CCCCCCC#C[Si](O[C@H](c1ccccc1)c1cn(Cc2cccc(Cl)c2)nn1)(C(C)C)C(C)C | 1.16 | 0.696 | 0.035 | 0.201 | 0.363 | 0.142 | 1.4 | 0.234 | 0.403 | 0.163 (inactive) | -0.14 | -0.736 (inactive) | -0.628 (inactive) | -1.12 (inactive) | -0.687 (inactive) | 0.967 | 0.0367 | 0.317 | 0.213 | 0.179
NC(=O)NCC#Cc1ccc2c(c1)[C@]1(C(=O)N2)[C@H](c2ccc(OCCO)cc2)N2[C@H](c3ccccc3)[C@H](c3ccccc3)OC(=O)[C@H]2[C@@H]1C(=O)N1CCN(c2ncccn2)CC1 | -0.192 | 0.973 | 0.0718 | 0.879 | 1.34 | 0.502 | -1.1 | 1.08 | 0.444 | -1.33 (inactive) | 0.132 | 0.342 (inactive) | -0.724 (inactive) | -0.491 (inactive) | -0.301 (inactive) | -0.373 | 0.15 | 0.539 | 0.673 | 1.5
C=CCC(OC(C)=O)[C@@H]1[C@@H](N(Cc2cc3ccccc3o2)C(=O)Cc2ccc(OC)cc2)c2cc(OCCCO)ccc2N1C(=O)c1ccc(-c2ccccc2)cc1 (stereo not given in full) | -0.316 | -0.313 | 0.107 | -0.203 | 0.352 | 0.133 | 0.94 | -0.492 | -0.272 | -0.52 (inactive) | 0.0628 | -0.279 (inactive) | -0.866 (inactive) | 2.47 (inactive) | -0.362 (inactive) | 0.215 | 0.105 | 0.176 | 0.262 | 0.0275
C[N+](C)(C)CCCC[C@@H]1NC(=O)[C@H]2C[C@@H](C(=O)NCCCCCCN)[C@@H](c3cccc(OCCO)c3)N2C1=O | 0.711 | 1.21 | 0.209 | 0.704 | 1.4 | 1.51 | -0.798 | 1.67 | 1.13 | 0.815 (inactive) | 0.693 | 0.0395 (inactive) | 0.406 (inactive) | -0.809 (inactive) | -0.254 (inactive) | 1.65 | 0.794 | 1.33 | 1.25 | 2.04
COC(=O)[C@@]1(Cc2ccccc2)[C@H]2c3cc(C(=O)N4CCCC4)n(Cc4ccc(OC(F)(F)F)cc4)c3C[C@H]2CN1C(=O)c1ccccc1 | 1.52 | 1.24 | 0.653 | 0.892 | 0.575 | -0.65 | 0.989 | -0.577 | 1.16 | 1 (inactive) | 1.01 | -2.44 (inactive) | 0.0853 (inactive) | 2.49 (inactive) | 2.25 (inactive) | 1.64 | 1.08 | -0.429 | 0.969 | -1.44
Cc1ccc(C(C)CC(O)C2C=CC3C(=O)N(Cc4ccccc4)C(=O)C3N2n2cnnc2)o1 (stereo not given) | 1.54 | 0.942 | -0.103 | 0.923 | 0.713 | 0.0103 | -1.49 | 0.273 | 0.842 | 0.785 (inactive) | 1.36 | -0.167 (inactive) | 0.928 (inactive) | 0.323 (inactive) | 1.14 (inactive) | 0.352 | 1.36 | 0.173 | 0.663 | -0.265
